Results: PubChem BioAssay
The source made the active and inactive calls.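 How the source made its calls: active means compounds giving at least 50% inhibition in the cell-based MKP-3 phosphatase rescue imaging test; inactive means the rest.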

System: not listed separately
Assay: Primary imaging screen for DUSP6 inhibitors that restore phospho-Erk in transfected HeLa cells, chemical complementation (AID 609);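 on inhibition: phospho-Erk level distribution per well compared with pooled transfected vehicle control wells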
Conditions: HeLa MKP-3 transfected, phospho-Erk imaging KS statistic; measured here: nuclear pErk red intensity z-score; at 10 µM; stronger effect = higher value; cells stimulated with TPA for 15 min

Compound	z-score
Cc1cc(C)n(S(=O)(=O)/C=C/c2ccccc2)n1	0.596
N#Cc1nc(-c2ccc(F)cc2)oc1N1CCCC1	0.859
CCOC(=O)c1[nH]c2ccc(C)cc2c1N=CN(CC)CC	0.686
Cn1c(NCCCO)nc2c1c(=O)n(Cc1ccccc1F)c(=O)n2C	0.588
C=CCOc1ccc(/C(O)=C2/C(=O)C(=O)N(CCCN3CCOCC3)C2c2ccc(OC)cc2)cc1 (stereo not given)	0.613
CCOc1ccc2c(c1)n([O-])c1c([n+]2=O)CCCC1	-1.91
CCCC(=O)N1CCc2[nH]c3ccccc3c2C1	-0.975
CCN(CC)c1nc(N2CCOCC2)c(C#N)c2c1CN(C)CC2	0.0125
CN1C(=O)C2(c3ccccc31)C1CCCC=C1C(C#N)=C(N)C2(C#N)C#N (stereo not given)	-0.897
Cc1sc(-n2c(C)ccc2C)c(C#N)c1C	1.07
CCN(CC)CCN1C(=O)C(O)=C(C(C)=O)C1c1ccc(OC)c(OC)c1 (stereo not given)	1.22
CCOC(=O)C(C(=O)OCC)N(C#N)c1nc(SC)nc(N(C)C)n1	4.3
CCSc1nnc(NC(=O)C(C)(C(F)(F)F)C(F)(F)F)s1	-1.02
CC(C)=CCC(C)(C)CNC(=O)NC1CCCCC1	-0.256
CCCOC(=O)CSC1=C(C#N)C(c2ccc3c(c2)OCO3)CC(=O)N1 (stereo not given)	-1.26
COc1ccc(N2CC(=O)N(c3ccc(OC)c(OC)c3)CC2=O)cc1OC	1.66
CCCCCCOc1ccc(C(=O)n2cnc(N)n2)cc1	-0.706
CCSc1nc2sc3c(c2c2nnc(SCC(=O)NCc4ccco4)n12)CCCC3	-1.17
C=CCc1cccc(CNc2nc3ccccc3n2C(C)C)c1O	1.18
O=C(Nc1ccc(N2CCN(C(=O)c3ccccc3)CC2)c(Cl)c1)c1ccc(Br)o1	-0.883

Compound	z-score
COc1ccc(NC(=O)c2c(C)cc(=O)oc2C)c(OC)c1	0.577
Cc1c(C)[n+](=O)c2c(n1[O-])CCC2	0.608
COC(=O)CCc1c(C)[nH]c(=S)[nH]c1=O	-1.03
CCOC(=O)C1=C(N)n2c(s/c(=C\c3cccnc3)c2=O)=C(C(=O)OC)C1c1cccnc1 (stereo not given)	-0.0878
COc1ccc(CNc2oc(COc3ccc(Cl)cc3)nc2C#N)cc1	0.0628
CC1(C)Cc2[nH]c(=O)c(C#N)cc2CS1	1.37
COc1ccccc1C1CC(c2ccc(Cl)cc2)Nc2nc(N)nn21 (stereo not given)	-0.582
CCOC(=O)C(C)Oc1ccc2c(C)cc(=O)oc2c1C(C)=O (stereo not given)	1.56
CCC1(C)Cc2c(sc(NC(=O)CCC(=O)O)c2C#N)CO1 (stereo not given)	0.102
Cc1cc(C)n(CC(=O)c2ccccc2)c(=O)c1C#N	0.941
COc1cccc(Cn2c(NCc3ccccn3)nc3c2c(=O)n(C)c(=O)n3C)c1	-0.0315
O=C(NCCCN1CCOCC1)C1(c2ccccc2)CCOCC1	-0.449
O=C(NCc1ccco1)c1ccc(=O)[nH]n1	-1.39
CC(NC(=O)CSc1nc2c(cc1C#N)CN(C)CC2)c1ccccc1 (stereo not given)	-0.682
COc1cccc(C(=O)OC2CCCN(C)C2)c1 (stereo not given)	0.0712
Cn1c(=O)[nH]c(=O)c2c1nc(N1CCN(c3cccc(Cl)c3)CC1)n2CCCc1ccccc1	-0.00216
CCOC(=O)c1[nH]c2ccc(OC)cc2c1NC(=O)CCN1CCCC(C)C1 (stereo not given)	-1.15
O=C(NCc1ccccc1)C1C(=O)N(Cc2ccccc2)C(=O)C1C1(O)CCCC1 (stereo not given)	0.754
COC(=O)c1ccccc1NC(=O)C1COc2ccccc2O1 (stereo not given)	-1.54
CCOC(=O)c1[nH]c2ccccc2c1N=CN(CC)CC	0.765

Target: Dual specificity protein phosphatase 6 (Homo sapiens) (UniProt Q16828)
Sequence (Q16828 whole entry, looked up): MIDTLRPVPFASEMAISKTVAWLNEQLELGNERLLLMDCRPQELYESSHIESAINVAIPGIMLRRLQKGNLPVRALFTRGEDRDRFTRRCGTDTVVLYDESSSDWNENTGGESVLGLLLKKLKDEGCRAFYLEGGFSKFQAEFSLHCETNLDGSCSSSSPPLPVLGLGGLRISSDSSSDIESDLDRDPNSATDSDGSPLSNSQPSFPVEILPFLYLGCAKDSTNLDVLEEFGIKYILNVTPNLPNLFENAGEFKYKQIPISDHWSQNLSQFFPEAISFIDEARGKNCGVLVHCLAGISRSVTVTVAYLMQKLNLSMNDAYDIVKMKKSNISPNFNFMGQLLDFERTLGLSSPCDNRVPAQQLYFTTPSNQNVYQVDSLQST
Assay: as above
Conditions: HeLa MKP-3 transfected, phospho-Erk imaging KS statistic; at 10 µM; stronger effect = higher value; cells stimulated with TPA for 15 min

Compound	inhibition
Cc1cc(C)n(S(=O)(=O)/C=C/c2ccccc2)n1	-10.6% (inactive)
N#Cc1nc(-c2ccc(F)cc2)oc1N1CCCC1	9.07% (inactive)
CCOC(=O)c1[nH]c2ccc(C)cc2c1N=CN(CC)CC	3.97% (inactive)
Cn1c(NCCCO)nc2c1c(=O)n(Cc1ccccc1F)c(=O)n2C	1.9e-07% (inactive)
C=CCOc1ccc(/C(O)=C2/C(=O)C(=O)N(CCCN3CCOCC3)C2c2ccc(OC)cc2)cc1 (stereo not given)	14% (inactive)
CCOc1ccc2c(c1)n([O-])c1c([n+]2=O)CCCC1	23.4% (inactive)
CCCC(=O)N1CCc2[nH]c3ccccc3c2C1	-5.62% (inactive)
CCN(CC)c1nc(N2CCOCC2)c(C#N)c2c1CN(C)CC2	7.21% (inactive)
CN1C(=O)C2(c3ccccc31)C1CCCC=C1C(C#N)=C(N)C2(C#N)C#N (stereo not given)	29.4% (inactive)
Cc1sc(-n2c(C)ccc2C)c(C#N)c1C	7.73% (inactive)
CCN(CC)CCN1C(=O)C(O)=C(C(C)=O)C1c1ccc(OC)c(OC)c1 (stereo not given)	-5.62% (inactive)
CCOC(=O)C(C(=O)OCC)N(C#N)c1nc(SC)nc(N(C)C)n1	33.3% (inactive)
CCSc1nnc(NC(=O)C(C)(C(F)(F)F)C(F)(F)F)s1	1.9e-07% (inactive)
CC(C)=CCC(C)(C)CNC(=O)NC1CCCCC1	-0.584% (inactive)
CCCOC(=O)CSC1=C(C#N)C(c2ccc3c(c2)OCO3)CC(=O)N1 (stereo not given)	-7.86% (inactive)
COc1ccc(N2CC(=O)N(c3ccc(OC)c(OC)c3)CC2=O)cc1OC	3.42% (inactive)
CCCCCCOc1ccc(C(=O)n2cnc(N)n2)cc1	-5.95% (inactive)
CCSc1nc2sc3c(c2c2nnc(SCC(=O)NCc4ccco4)n12)CCCC3	1.9e-07% (inactive)
C=CCc1cccc(CNc2nc3ccccc3n2C(C)C)c1O	-3.95% (inactive)
O=C(Nc1ccc(N2CCN(C(=O)c3ccccc3)CC2)c(Cl)c1)c1ccc(Br)o1	-7.28% (inactive)

Compound	inhibition
COc1ccc(NC(=O)c2c(C)cc(=O)oc2C)c(OC)c1	-7.67% (inactive)
Cc1c(C)[n+](=O)c2c(n1[O-])CCC2	13.9% (inactive)
COC(=O)CCc1c(C)[nH]c(=S)[nH]c1=O	-4.78% (inactive)
CCOC(=O)C1=C(N)n2c(s/c(=C\c3cccnc3)c2=O)=C(C(=O)OC)C1c1cccnc1 (stereo not given)	-2.59% (inactive)
COc1ccc(CNc2oc(COc3ccc(Cl)cc3)nc2C#N)cc1	-5.62% (inactive)
CC1(C)Cc2[nH]c(=O)c(C#N)cc2CS1	-0.233% (inactive)
COc1ccccc1C1CC(c2ccc(Cl)cc2)Nc2nc(N)nn21 (stereo not given)	11.9% (inactive)
CCOC(=O)C(C)Oc1ccc2c(C)cc(=O)oc2c1C(C)=O (stereo not given)	1.98% (inactive)
CCC1(C)Cc2c(sc(NC(=O)CCC(=O)O)c2C#N)CO1 (stereo not given)	9.91% (inactive)
Cc1cc(C)n(CC(=O)c2ccccc2)c(=O)c1C#N	-3.95% (inactive)
COc1cccc(Cn2c(NCc3ccccn3)nc3c2c(=O)n(C)c(=O)n3C)c1	17.8% (inactive)
O=C(NCCCN1CCOCC1)C1(c2ccccc2)CCOCC1	-3.95% (inactive)
O=C(NCc1ccco1)c1ccc(=O)[nH]n1	28.1% (inactive)
CC(NC(=O)CSc1nc2c(cc1C#N)CN(C)CC2)c1ccccc1 (stereo not given)	6.04% (inactive)
COc1cccc(C(=O)OC2CCCN(C)C2)c1 (stereo not given)	9.42% (inactive)
Cn1c(=O)[nH]c(=O)c2c1nc(N1CCN(c3cccc(Cl)c3)CC1)n2CCCc1ccccc1	24% (inactive)
CCOC(=O)c1[nH]c2ccc(OC)cc2c1NC(=O)CCN1CCCC(C)C1 (stereo not given)	11.4% (inactive)
O=C(NCc1ccccc1)C1C(=O)N(Cc2ccccc2)C(=O)C1C1(O)CCCC1 (stereo not given)	-13.3% (inactive)
COC(=O)c1ccccc1NC(=O)C1COc2ccccc2O1 (stereo not given)	-0.674% (inactive)
CCOC(=O)c1[nH]c2ccccc2c1N=CN(CC)CC	1.9e-07% (inactive)
